# From PubChem
# This is a sample that favours compounds with a hit; in the whole collection about 1.7% have one here.
# Vif imaging = HIV Vif self-association inhibitors, primary screen, imaging, HEK293T, single point; HEK293T cells, Vif self-association by quenched fluorescence, 24 h; inhibition, % at 7.49 µM; actives 0.35% (n = 340,000); in the data active = inhibition above about 50%, passing the limit was not always enough
# CFTR F508del cor = F508del CFTR correction, initial screen, CFBE line, single point | CFBE cells, YFP halide quenching; stimulated with forskolin plus potentiator P3; % fluorescence drop versus neutral controls | activity (quench increase), % at 7.58 µM | actives 0.36% (n = 350,000);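 active = mean added fluorescence quench of at least 8% versus neutral control, with both replicates also reaching 8%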;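 note: cells transiently co-express mutant CFTR-F508del with the halide-sensitive YFP; corrector assay measuring rescue of mutant channel to the surface after 24 h compound exposure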
# FGF22 binding = binders of human FGF22 protein, primary screen, FGF22 synaptogenesis inhibitor project, biophysical, thermal shift, single point | actives 1.5% (n = 340,000) | recombinant FGF22 thermal shift, SYPRO orange fluorescence; percent of sucrose octasulfate shift, DMSO zero | activity (Tm shift, normalised), % at 9.99 µM | Fibroblast growth factor 22 (Homo sapiens), Q9HCT0 | AID 651658, 2012;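 active = mean Tm shift, scaled 0 neutral to 100 positive control, at about 1.3% or above, every replicate too, limit read from the data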
# Target sequence (Q9HCT0 whole entry, looked up): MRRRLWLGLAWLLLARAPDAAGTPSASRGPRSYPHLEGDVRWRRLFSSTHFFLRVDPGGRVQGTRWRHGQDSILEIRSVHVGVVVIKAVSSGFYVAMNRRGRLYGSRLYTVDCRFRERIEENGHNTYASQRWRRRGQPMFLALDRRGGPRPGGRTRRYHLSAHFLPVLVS
# Numbers without * were called inactive; nt = no result given.
SMILES,Vif imaging,CFTR F508del cor,FGF22 binding
C[C@H](O)C#Cc1ccc2c(c1)O[C@@H](CN(C)C(=O)c1ccccc1)[C@@H](C)CN([C@H](C)CO)S2(=O)=O,nt,0.6,-0.1
CCOc1cc(C(=S)N2CCOCC2)ccc1OC,66.3*,nt,nt
O=C(NCC1CCCN(Cc2ccccc2F)C1)c1cccc(C(F)(F)F)c1 (configuration not stated),-2.1,-1.4,42.9*
C[C@H](CO)N1C[C@H](C)[C@@H](CN(C)CC2CCCCC2)Oc2c(NC(=O)CCCCCC(=O)Nc3ccccc3N)cccc2C1=O,nt,1.2,nt
C[C@H]1CN([C@@H](C)CO)C(=O)c2cccc(NC(=O)c3ccc(-c4nccs4)cc3)c2O[C@@H]1CN(C)S(=O)(=O)c1ccc(Cl)cc1,nt,-1.5,0.1
O=C(COC(=O)CCc1ccccc1)NCc1ccccc1,2.9,-0.9,0.1
O=C(COc1ccccc1)N1CCN(S(=O)(=O)c2ccc(Br)cc2)CC1,9.3,-0.5,-0.3
O=C(C[C@@H]1CC[C@@H]2[C@H](COC[C@@H](O)CN2C(=O)C2CC2)O1)NCc1ccccc1Cl,nt,-1.5,-0.5
Cc1cc(Cl)cc(C)c1OCCCCCn1ccnc1,3.2,-1.4,-0.3
Cc1onc(C(=O)NN)c1C(=O)Nc1ncc(C(F)(F)F)cc1Cl,4.0,-1.1,42.9*
Cc1cnc(C(=O)Nc2ccc(C)c(S(=O)(=O)N3CCCCC3)c2)cn1,-2.7,-2.0,-0.1
COc1ccccc1N(C)S(=O)(=O)c1ccc(C(=O)Nc2nccs2)cc1,-17.0,26.6*,-0.2
Cc1ccc(CNC(=O)Cc2ccc(-c3ccccc3)cc2)cc1,22.1,nt,nt
CO[C@@H]1CN(C)C(=O)c2cc(NC(=O)C3CC3)ccc2OC[C@H](C)N(Cc2ccncc2)C[C@@H]1C,nt,-2.2,0.2
COc1ccc(CNC(=O)C[C@@H]2CC[C@@H](NS(=O)(=O)c3cccc(OC)c3)[C@H](CO)O2)cc1,nt,1.5,-0.2
COCCN(C(=O)CCC(=O)Nc1nccs1)C(C(=O)NC(C)(C)C)c1ccc(F)cc1 (configuration not stated),-3.1,-0.7,-0.2
Cc1cccc(N/C=C/C(=C(C#N)C#N)N(C)C)c1,-7.1,nt,nt
Cc1occc1C(=O)N/N=C/c1c(O)ccc2ccccc12,3.9,10.4*,-0.1
Cc1ccc(CNC(=O)CCCC(=O)Nc2cc(C)on2)cc1,21.5,nt,43.1*
Cc1cc(Cl)cc(C)c1OCCn1ccnc1,1.8,12.6*,0.3
CCc1nc2ccc(C(=O)N3CCN(CC)CC3)cc2nc1CC,3.4,2.2,42.9*
COc1cccc(/C=N/NC(=O)C(=O)N/N=C/c2cccc(OC)c2OC)c1OC,11.2,1.1,0.0
C[C@H]1CN([C@@H](C)CO)S(=O)(=O)c2ccc(C3=CCCCC3)cc2O[C@@H]1CN(C)C(=O)C1CC1,nt,-1.1,0.1
C[C@@H]1CN([C@H](C)CO)C(=O)Cc2cc(NC(=O)C3CCCCC3)ccc2O[C@H]1CN(C)C(=O)Nc1ccc(C(F)(F)F)cc1,nt,-0.6,-0.1
O=C(C1CC1)N1CC(=O)N2[C@H](CO)[C@@H](c3ccc(C#Cc4cccc(F)c4)cc3)[C@@H]2C1,nt,5.5,nt
SMILES,Vif imaging,CFTR F508del cor,FGF22 binding
COCC(=O)N1CC2(C1)CN(C(=O)CN1CCOCC1)[C@H](CO)c1c2c2ccc(OC)cc2n1C,nt,1.6,nt
COc1ccc(NC(=O)N2CCCC2C(=O)NC23CC4CC(CC(C4)C2)C3)cc1 (configuration not stated),-5.0,-0.5,-0.1
COc1ccc(NC(=O)N(C)C[C@H]2Oc3ccc(NC(=O)Nc4ccccc4)cc3CC(=O)N([C@@H](C)CO)C[C@@H]2C)cc1,nt,0.5,-0.1
CCc1cccc(N=c2c([N+](=O)[O-])nn(-c3ccc(Cl)cc3)n2O)c1,-3.1,1.3,0.2
Nc1cc(=O)[nH]n1C1CCCCC1,22.3,3.9,43.0*
NC(=O)N/N=C/c1ccccc1OC(=O)c1ccccc1Br,3.9,0.4,42.9*
O=C(NC[C@H]1CC[C@H]2[C@H](CN2Cc2cccc(Cl)c2)O1)C1CCOCC1,nt,3.0,nt
Cc1cccc(N2CCN(c3nc4nonc4nc3N3CCSCC3)CC2)n1,15.3,3.8,-0.6
O=C(CCCN1C(=O)/C(=C\c2ccccc2)SC1=S)Nc1ccc(C(=O)O)cc1,7.0,-1.4,-0.2
COc1ccc(/C=C/C(=O)OCCCN(C)C)cc1,3.4,1.2,0.4
O=C(C1CCCCC1)N1C[C@@H]2O[C@H](CNS(=O)(=O)c3ccccc3F)CC[C@@H]21,nt,-2.4,nt
O=C1CC(C(=O)Nc2ccc(Cl)cc2)n2ncnc2N1 (configuration not stated),-5.4,-1.3,0.3
CC(C)CC#Cc1ccc2c(c1)O[C@H](CN(C)C(=O)Cc1ccccn1)[C@@H](C)CN([C@H](C)CO)S2(=O)=O,nt,2.6,-0.6
C/C=C/c1cnc2c(c1)C(=O)N([C@H](C)CO)C[C@@H](C)[C@@H](CN(C)C(=O)Nc1ccc(C(F)(F)F)cc1)O2,nt,-0.9,-0.3
c1ccc(CNc2c3ccccc3nc3ccccc23)cc1,-18.1,10.9*,-0.2
COCC(=O)Nc1ccc2c(c1)OC[C@H](C)N(Cc1ccccn1)C[C@H](C)[C@@H](OC)CN(C)C2=O,nt,-0.9,-0.2
COc1ccc2c3c([nH]c2c1)[C@H](CO)N(C)CC31CN(S(=O)(=O)c2cccc(F)c2)C1,nt,0.2,nt
COc1ccc(NC(=O)CSc2nnnn2C2CCCCC2)cc1,5.4,2.3,-0.3
C[C@@H]1CN([C@H](C)CO)C(=O)CCCn2cc(nn2)CO[C@@H]1CN(C)Cc1ccc2c(c1)OCO2,nt,-0.4,-0.1
Nn1c(SCC(=O)Nc2nccs2)nnc1C1CC1,12.5,-2.9,2.3*
OCC1CCN(Cc2cn(Cc3ccccc3)nc2-c2cc3ccccc3o2)CC1,-8.1,-2.2,43.7*
COc1ccc(-c2ccc(C#N)c(SCC(=O)NC3CC3)n2)cc1OC,78.5*,1.9,0.0
Cc1ccc(-c2nn(CCC(=O)O)cc2/C=C\C(=O)c2ccc(Br)cc2)cc1,-1.4,3.9,15.3*
Cc1noc(C)c1NC(=O)NCC[C@H]1CC[C@@H](NC(=O)Cc2cccnc2)[C@@H](CO)O1,nt,-0.8,0.0
CCN(CC)C(=S)SCC(=O)c1ccccc1,9.4,nt,nt
Cn1c(=O)c(NC2CCCCC2)c2c3c(cccc31)C(=O)c1ccccc1-2,nt,16.0*,0.5
COc1ccc(NC(=O)Nc2ccc3c(c2)C(=O)N(C)C[C@@H](OC)[C@H](C)CN[C@H](C)CO3)cc1,nt,2.8,nt
CC(C)CC#Cc1ccc2c(c1)O[C@H](CN(C)C(=O)Cc1ccccn1)[C@@H](C)CN([C@@H](C)CO)S2(=O)=O,nt,1.3,-0.4
Nc1c(C(=O)NCCc2ccccc2)nnn1Cc1ccc(Br)cc1F,4.5,-1.4,43.5*
O=C(CC1SC2=NCCN2C1=O)Nc1ccc(Br)cc1 (configuration not stated),53.3*,nt,nt
